Among the data in PubChem BioAssay (Tox21) are outcome values, retold here.

Results filed as inconclusive are left out. Calls of active or inactive are those of the source. Calls come from the whole dose curve; as a rule, active = well fitted inhibition curve with a large enough effect in the signal ratio in the repeat runs (not every such curve was filed as active); inconclusive = weak or mixed curves, or effect the other way; inactive = no such curve, though single readings can be large or run the other way; the % refers to the signal ratio.

Vitamin D3 receptor (Homo sapiens), sequence (P11473 whole entry, looked up): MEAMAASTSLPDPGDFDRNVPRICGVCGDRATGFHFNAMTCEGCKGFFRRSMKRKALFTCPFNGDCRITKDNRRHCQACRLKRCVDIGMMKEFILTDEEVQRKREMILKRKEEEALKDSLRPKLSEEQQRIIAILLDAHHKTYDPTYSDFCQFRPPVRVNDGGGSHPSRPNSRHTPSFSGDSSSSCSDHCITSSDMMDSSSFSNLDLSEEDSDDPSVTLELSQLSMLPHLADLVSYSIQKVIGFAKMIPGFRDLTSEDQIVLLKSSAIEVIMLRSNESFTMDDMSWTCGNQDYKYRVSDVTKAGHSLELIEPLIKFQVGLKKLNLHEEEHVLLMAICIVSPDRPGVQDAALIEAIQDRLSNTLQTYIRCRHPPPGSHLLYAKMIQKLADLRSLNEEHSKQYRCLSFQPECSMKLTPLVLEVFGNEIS

The target in the assay is Vitamin D3 receptor (Homo sapiens) (UniProt P11473). The experiment in a line: qHTS assay to identify small molecule antagonists of the vitamin D receptor (VDR) signaling pathway (AID 743223). The following applies: VDR-UAS-bla HEK293T, beta-lactamase FRET ratio, 16 h; series mostly up to 61 µM. An excerpt:
U.S. Tox21 Program National Center for Advancing Translational Sciences [NCATS] NIH Chemical Genomics Center [NCGC] U.S. Environmental Protection Agency [EPA] National Institutes of Environmental Health Sciences [NIEHS] National Toxicology Program [NTP] U.S. Food and Drug Administration [FDA] Tox21 Assay Overview: The vitamin D receptor (VDR), a member of nuclear hormone receptor superfamily, plays a critical role in calcium homeostasis and bone metabolism. It is also involved in cell differentiation and growth, and thrombogenicity.
Tox21 Assay Protocol Summary: VDR-bla cells were dispensed at 2,000 cells/5 uL of assay medium per well into black wall/clear-bottom 1536-well plates using a Multidrop Combi (Thermo Fisher Scientific, Waltham, MA) dispenser. After the assay plates were incubated at a 37C and 5% CO2 for 4 h, 23 nL of compounds dissolved in DMSO, positive controls or DMSO only was transferred to the assay plate by a Pintool station (Kalypsys, San Diego, CA), followed by addition of 1 uL of 1alpha, 25-Dihydroxy Vitamin D3 (3 nM, final concentration in the wells) using a Bioraptr Flying Reagent Dispenser (FRD) workstation (Beckman Coulter, Indianapolis, IN). The plates were incubated at 37C and 5% CO2 for 16 h, and then 1 uL of LiveBLAzerTM B/G FRET substrate was added using a Bioraptr FRD. The plates were incubated at room temperature for 2 h and fluorescence intensity was measured by an Envision plate reader (PerkinElmer, Shelton, CT).
For orientation: qHTS replaces the single test concentration by a dilution series.
With `CCCCCCCCCCCCCCCC(=O)O`, the outcome was inactive.
For the compound `NNC(=O)c1ccncc1`, the outcome was inactive.
With `COc1c2occc2cc2ccc(=O)oc12`, the result was inactive.
The entry for `O=NO` is “inactive”; for `O=S(=O)(O)c1ccc2cc(O)ccc2c1` it is “inactive”; for `O=C1NC(=O)c2ccccc21` it is “inactive”.
The entry for `Cc1cc(=O)[nH]c(=S)[nH]1` is “inactive”; for `O=C1CN(/N=C/c2ccc([N+](=O)[O-])o2)C(=O)N1` it is “inactive”; for `CCCNC(=O)NS(=O)(=O)c1ccc(Cl)cc1` it is “inactive”.
As for `NC(=O)c1ccccc1O`, the result was inactive.
`Nc1ccc(O)c(C(=O)O)c1`: the outcome was inactive.
With `NC(N)=NC(=O)c1nc(Cl)c(N)nc1N`, the outcome was inactive.
As to `CC(=O)NS(=O)(=O)c1ccc(N)cc1`, the result was inactive.
With `C1N2CN3CN1CN(C2)C3`, the outcome was inactive.
Regarding `O=C(c1ccccc1)c1ccccc1`, the result was inactive.
`CC(O)C(=O)O` (stereo not given): the result was inactive.
The entry for `Cn1cc[nH]c1=S` is “inactive”; for `Cc1cc(=O)n(-c2ccccc2)n1C` it is “inactive”.
Take `O=C(C1CCCCC1)N1CC(=O)N2CCc3ccccc3C2C1` (stereo not given): the result was inactive.
On to `CCCN(CCC)S(=O)(=O)c1ccc(C(=O)O)cc1`, for which the outcome was inactive.
The entry for `CCCCC1C(=O)N(c2ccccc2)N(c2ccccc2)C1=O` is “inactive”; for `O=C(c1ccccc1)C(O)c1ccccc1` (stereo not given) it is “inactive”; for `Cc1ccc(S(=O)(=O)NC(=O)NN2CCCCCC2)cc1` it is “inactive”.
With `Nc1ccc(S(=O)(=O)Nc2nccs2)cc1`, the result was inactive.
The entry for `Oc1ccc(/C=C/c2cc(O)cc(O)c2)cc1` is “inactive”.
Turning to `OC(Cn1cncn1)(Cn1cncn1)c1ccc(F)cc1F`, the result was inactive.
As to `O=C(O)C(=O)O`, the result was inactive.
The entry for `Cc1cn([C@H]2C[C@H](N=[N+]=[N-])[C@@H](CO)O2)c(=O)[nH]c1=O` is “inactive”; for `COc1ccc2[nH]cc(CCNC(C)=O)c2c1` it is “inactive”.
The entry for `CC(C)[C@@H]1CC[C@@H](C)C[C@H]1O` is “inactive”; for `Cc1ccc(O)cc1` it is “inactive”; for `O=C(O)CCCCCCCC(=O)O` it is “inactive”.
Turning to `O=C(O)/C=C\C(=O)O`, the outcome was inactive.
In the case of `O=C(O)CS`, the outcome was inactive.
For `CCCCOC(=O)CC(CC(=O)OCCCC)(OC(C)=O)C(=O)OCCCC`, the outcome was inactive.
On to `CC1(C)[C@@H]2CC[C@@]1(C)C(=O)C2`, for which the outcome was inactive.
On to `c1ccc2[nH]ccc2c1`, for which the result was inactive.
Turning to `N=C(N)c1ccc(OCCCCCOc2ccc(C(=N)N)cc2)cc1`, the result was inactive.
As for `NS(=O)(=O)c1cc(C(=O)O)c(NCc2ccco2)cc1Cl`, the outcome was inactive.
Turning to `O=C(O)CCC(=O)O`, the result was inactive.
